The values below are quoted from earlier work in PubChem BioAssay AID977611.

Screen size: about 3,900 compounds; about 3,900 (100%) were called active. No cut-off is given here; in the data, nearly all actives have Kd up to about 4200 µM. The set was probably picked from earlier hits. This is one part of the list. Numbered stars: 1 amine (or outer) side, 2 acyl side, 3 side chain; on linkers, the order of the positions; unused ones are H or OH. Where a SMILES comes first, the peptide text is derived from it. Non-standard residues stand in square brackets, D forms with d. Square brackets hold non-standard residues; d marks the D form. Residues, ends and D or L forms follow the SMILES beside them. Peptide text beside a SMILES is read from it. X1 = O=C([C@H](Cc1ccc(O[P+](O)(O)O)cc1)N[*:1])[*:2]; Orn(CH(NH2)2) = NC(N)NCCC[C@H](N)C(=O)O

The data set in a line: PubChem AID 977611. As to conditions: PDB protein-ligand complexes, literature Kd.

On to `CCOc1cc(C(=O)O)nc2c(NC(=O)c3cc(O)c4cccc(NC(=O)c5cc(O)c6cccc(NC(=O)c7cc(OCC(C)C)c8cccc(NC(=O)NCCCCOc9cccc(CNC(=O)c%10ccc(S(N)(=O)=O)cc%10)c9)c8n7)c6n5)c4n3)cccc12`, for which the Kd – broadly, a measure of binding affinity in units of concentration – (protein: Human Carbonic Anhydrase II, PDB entry 4lp6) was 5.36 nM (active).
Regarding `OS(O)(O)OC1C(OS(O)(O)O)C(OS(O)(O)O)C(OS(O)(O)O)C(OS(O)(O)O)C1OS(O)(O)O` (stereo not given), the Kd (protein: HISTIDINE ACID PHOSPHATASE, PDB entry 4aro) was 160 nM (active).
Regarding `Cc1cc(OCCCS(C)(=O)=O)cc(C)c1-c1cccc(COc2ccc3c(c2)OC[C@H]3CC(=O)O)c1`, the dissociation constant (Kd) (protein: Free fatty acid receptor 1,Lysozyme hGPR40(L42A,F88A,G103A,Y202F mutant), PDB entry 4phu) was 12 nM (active).
Turning to `CN(C)CCCn1cc(C2C(=O)NC(=O)C2c2c[nH]c3ccccc23)c2ccccc21` (stereo not given), under “protein: human PIM1 kinase domain, PDB entry 1xws”, the dissociation constant (Kd) was 10 nM (active).
Take `C[C@H]1O[C@@H](c2cccc(O)c2O)N[C@@H]1C(=O)NCCCN(CCCNC(=O)c1cccc(O)c1O)C(=O)[C@H]1N[C@H](c2cccc(O)c2O)O[C@@H]1C`: under “protein: Ferric vibriobactin ABC transporter, periplasmic ferric vibriobactin-binding protein, PDB entry 3r5t”, the dissociation constant (Kd) is 2.65 nM (active).
On to `CN(C)C1=CCN(Cc2ccc(CCCCc3ccc(Cn4cnc5c(N)ncnc54)cc3)cc2)C=C1`, for which, for the setting “protein: CHOLINE KINASE ALPHA, PDB entry 3zm9”, the Kd was 38 nM (active).
For the molecule `CC[C@H](C)[C@H](NC(=O)[C@@H](NC(=O)[C@H](CC(C)C)NC(=O)[C@@H](N)CO)[C@@H](C)O)C(=O)N[C@@H](Cc1ccc(O[P+](O)(O)O)cc1)C(=O)N[C@@H](C)C(=O)N[C@@H](CCC(N)=O)C(=O)N[C@H](C(=O)N[C@@H](CCC(N)=O)C(=O)N[C@@H](CCCCN)C(=O)O)C(C)C` (H-SLTI[X1]AQVQK-OH), the dissociation constant (Kd) by setting is: (protein: EWS/FLI1 activated transcript 2(ETA-2), PDB entry 1i3z) 131 nM (active); (protein: SAP, PDB entry 1d4w) 120 nM (active).
For `CC[C@H](C)[C@H](NC(=O)[C@H](CO)NC(=O)[C@H](CO)NC(=O)[C@H](CCC(N)=O)NC(=O)[C@@H](NC(=O)[C@H](CCC(N)=O)NC(=O)[C@H](CCCNC(N)N)NC(=O)[C@H](Cc1ccccc1)NC(=O)[C@@H](NC(=O)[C@@H](N)CCCNC(N)N)[C@@H](C)O)C(C)C)C(=O)N[C@@H](CO)C(=O)N[C@@H](CC(=O)O)C(=O)N[C@@H](Cc1ccccc1)C(=O)N[C@@H](Cc1ccc(O)cc1)C(=O)N[C@@H](CC(=O)O)C(=O)O` (H-[Orn(CH(NH2)2)]TF[Orn(CH(NH2)2)]QVQSSISDFYD-OH), the Kd (protein: Lipoprotein outS, PDB entry 4k0u) is 55 nM (active).
As to Ac-SISYTDEIEEEDYD-OH, the Kd (protein: Fibronectin, PDB entry 4pz5) was 121 nM (active).
Consider `CC[C@H](C)[C@H](NC(=O)[C@H](CC(=O)O)NC(=O)[C@H](CS)NC(=O)[C@H](CCC(N)=O)NC(=O)[C@@H](NC(=O)CNC(=O)[C@@H](NC(=O)[C@@H](NC(=O)[C@H](CO)NC(=O)[C@H](CO)NC(=O)[C@H](C)N)[C@@H](C)O)[C@@H](C)O)[C@@H](C)O)C(N)=O` (H-ASSTTGTQCDI-NH2), for which, where the note is “protein: Dynein light chain 1, cytoplasmic LC8, PDB entry 4qh8”, the Kd was 12800 nM (active).
As for `CC(C)C[C@H](NC(=O)[C@H](CC(C)C)NC(=O)[C@H](CC(N)=O)NC(=O)[C@@H](NC(=O)[C@H](C)NC(=O)[C@H](CCCCN)NC(=O)[C@H](CO)NC(=O)[C@H](CCCCN)NC(=O)[C@@H](NC(=O)[C@@H](N)CC(C)C)C(C)C)[C@@H](C)O)C(=O)N[C@H](C=O)Cc1ccc(O)cc1` (H-LVKSKATNLLY-aldehyde), the Kd (protein: ATP-Dependent Clp Protease Adapter Protein ClpS, PDB entry 2w9r) was 4800 nM (active).
With H-YAESGIQTDL-OH, the Kd (protein: Dynein light chain 1, cytoplasmic, PDB entry 4ds1) is 17900 nM (active).
As to `CC[C@H](C)[C@H](NC(=O)[C@H](Cc1ccccc1)NC(=O)[C@@H](NC(=O)[C@H](CO)NC(=O)[C@H](CO)NC(=O)[C@H](C)NC(=O)[C@@H](NC(=O)[C@@H](N)CCCNC(N)N)C(C)C)C(C)C)C(=O)N[C@H](C(=O)O)[C@@H](C)O` (H-[Orn(CH(NH2)2)]VASSVFIT-OH), the equilibrium dissociation constant (Kd) (protein: Filamin-A, PDB entry 2w0p) is 300 nM (active).
With `CC[C@H](C)[C@H](NC(=O)[C@@H](NC(=O)[C@H](CC(C)C)NC(=O)[C@H](CO)NC(=O)[C@@H](N)CCCCN)[C@@H](C)O)C(=O)N[C@@H](Cc1ccc(O)cc1)C(=O)N[C@@H](C)C(=O)N[C@@H](CCC(N)=O)C(=O)N[C@H](C(=O)N[C@@H](CCC(N)=O)C(=O)N[C@@H](CCCCN)C(=O)O)C(C)C` (H-KSLTIYAQVQK-OH), the Kd (protein: SAP, PDB entry 1d4t) is 650 nM (active).
Take `C[C@H](N)C(=O)N[C@@H](Cc1c[nH]c2ccccc12)C(=O)N[C@@H](CC(N)=O)C(=O)N[C@@H](CO)C(=O)O` (H-AWNS-OH): the Kd (protein: mRNA-capping enzyme subunit alpha Pce1, PDB entry 4pz8) is 1190 nM (active).
Regarding `N[C@@H](CC(=O)O)C(=O)N[C@@H](Cc1c[nH]c2ccccc12)C(=O)N[C@@H](CCC(=O)O)C(=O)N[C@@H](Cc1ccccc1)C(=O)O` (H-DWEF-OH), the equilibrium dissociation constant (Kd) (protein: human protein 25? (MO25?), PDB entry 1upk) is 400 nM (active).
As to H-GWNSFQSS-OH, the Kd (protein: GAE domain of ADP-ribosylation factor-binding protein GGA1(GGA1-GAE), PDB entry 2dwx) is 180000 nM (active).
As for `CSCC[C@H](NC(=O)[C@H](CCCN=C(N)N)NC(=O)[C@H](CCCN=C(N)N)NC(=O)[C@H](Cc1ccccc1)NC(=O)[C@H](CO[P+](O)(O)O)NC(=O)[C@H](CCC(N)=O)NC(=O)[C@H](CCCN=C(N)N)NC(=O)[C@H](CC(C)C)NC(=O)[C@H](CO)NC(=O)[C@H](CCCCN)NC(=O)[C@@H](N)CCCCN)C(=O)N[C@@H](C)C(=O)O`, the Kd (protein: Disks large homolog 4, Dlg GK, PDB entry 3wp1) is 14100 nM (active).
For `CC(C)C[C@H](NC(=O)[C@H](CO)NC(=O)[C@H](CCCCN)NC(=O)[C@H](CCCCN)NC(=O)[C@H](CC(C)C)NC(=O)[C@H](CO[P+](O)(O)O)NC(=O)[C@H](CCCCN)NC(=O)[C@@H](NC(=O)[C@H](CCCN=C(N)N)NC(=O)[C@H](CO)NC(=O)[C@H](C)N)C(C)C)C(=O)N[C@@H](CCCN=C(N)N)C(=O)N[C@@H](CCC(N)=O)C(=O)N[C@@H](CO)C(=O)N[C@@H](Cc1ccccc1)C(=O)O`, the dissociation constant (Kd) (protein: Disks large homolog 4, Dlg GK, PDB entry 3wp0) was 10200 nM (active).
